Rab9 promoter act – activates the Rab9 promoter; Huh7 Rab9 promoter-luciferase reporter, luminescence, 24 h; Potency, µM (highest dose often 9.22 µM), without a hit: at the highest dose activation, negative = inhibition, most hits filed as activators; 320,000 compounds, 2.8% hits; note: % of control where 0% means no effect; nearly all actives have a fitted effect of over 60% in size
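Stable Rab9-luc Huh7, 1500 cells/well, 2 h settle; cmpd in DMSO, 24 h, 37 °C/5% CO2; luciferase reagent 10 min RT; luminescence.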
NPC1 prom act – activates the NPC1 promoter | Huh7 NPC1 promoter luciferase reporter, 24 h | Potency, µM (titrated, usually from 9.22 µM), inactives show at the top dose activation, actives largely listed as activators | 320,000 compounds, 2.4% hits; note: % of control where 0% means no effect; nearly all actives have a fitted effect of over 60% in size
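Cells: Huh7 expressing luciferase under the NPC1 promoter, 1500/well. Seeded 2 h, compound added, incubated 24 h at 37 °C. Luciferase reagent, 10 min ambient, then luminescence.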
ELG1 genotoxic – induces genotoxicity in HEK293T cells with luciferase-tagged ELG1. HEK293T ELG1-luciferase reporter, luminescence, 16 h. Potency, µM (doses to about 46 µM), inactives show at the highest dose activity change, positive = activation, actives largely listed as activators. 330,000 compounds, 1.3% hits. AID 504466; note: % of control where 0% means no effect; nearly all actives have a fitted effect of over 60% in size
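Quantitative HTS format in 1536-well plates. HEK293T ELG1-luciferase reporter cells receive test compound and are incubated 16 hr at 37 °C, 5% CO2; ONE-Glo added, 30 min room temperature, then luminescence read.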
FLuc modulator – inhibits or activates purified firefly luciferase, miR-21 counter-screen. P08659. Potency, µM (highest dose often 57.5 µM), for the others: top-dose activity change, negative = inhibition, usual class: inhibitors. 360,000 compounds, 6.9% hits. purified FLuc, Km substrates, luminescence inhibition;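 note: plate controls were vehicle for no effect and reference inhibitor for full effect; nearly all actives have a fitted effect of over 55% in size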
Target sequence (P08659 whole entry, looked up): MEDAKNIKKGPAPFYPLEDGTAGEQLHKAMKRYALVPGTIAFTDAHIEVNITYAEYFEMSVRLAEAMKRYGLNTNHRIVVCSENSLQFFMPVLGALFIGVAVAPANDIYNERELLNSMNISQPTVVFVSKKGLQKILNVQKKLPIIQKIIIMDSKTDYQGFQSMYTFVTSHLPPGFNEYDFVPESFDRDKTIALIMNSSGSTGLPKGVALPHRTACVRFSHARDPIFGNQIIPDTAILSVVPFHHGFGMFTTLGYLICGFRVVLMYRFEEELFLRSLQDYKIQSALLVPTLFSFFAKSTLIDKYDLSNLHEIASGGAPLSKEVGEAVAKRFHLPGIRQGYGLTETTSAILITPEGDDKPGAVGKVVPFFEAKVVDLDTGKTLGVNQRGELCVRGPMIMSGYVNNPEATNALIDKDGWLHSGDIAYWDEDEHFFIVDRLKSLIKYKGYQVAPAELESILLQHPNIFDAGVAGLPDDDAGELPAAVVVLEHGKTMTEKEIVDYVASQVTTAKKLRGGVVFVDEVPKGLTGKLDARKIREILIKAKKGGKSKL
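Biochemical qHTS of compounds, final roughly 60 µM downward over six points, against 10 nM purified firefly luciferase using Km concentrations of substrates (10 uM D-luciferin, 10 uM ATP) in Tris acetate pH 7.5 buffer; luminescence output.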
SMN2 splice enh – increases expression of the SMN2 splice variant. HEK293 SMN2-luciferase splicing reporter, luminescence, 30-36 h. Potency, µM (top dose mostly 46.1 µM), inactives show at the top dose activity change, positive = activation, hits mostly activators. 210,000 compounds, 2.8% hits. AID 1458; note: % of control where 0% means no effect; nearly all actives have a fitted effect of over 55% in size
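HEK293 cells carry an SMN2 […]–luciferase reporter in which exon 7 inclusion puts luciferase in frame. Cells were plated 10-12 h before compound addition, then incubated 30-36 h at 37C. ONE-Glo luminescence was read; sodium butyrate at 4.5 mM final served as control.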
Active calls of the source: *; ? = inconclusive; / = no result shown; ! = a repeat was not active; [ ] = another dose, or the depositor's remark. In the library only some 7.5% were active in any assay of this set; here they are far more common. Calls come from the whole dose curve; as a rule, active = well fitted curve in the direction sought with a large enough effect; inconclusive = small, poorly fitted or top-dose-only effect, or another doubt; inactive = no such curve, though single readings can be large; an effect the other way counts as inactive or inconclusive. Potency is the fitted concentration of half-maximal effect.

SMILES | Rab9 promoter act | NPC1 prom act | ELG1 genotoxic | FLuc modulator | SMN2 splice enh
Cc1cc(C)c(O)c(-c2cc(C(=O)Nc3ccc(S(=O)(=O)N4CCOCC4)cc3)[nH]n2)c1 | -7% | -4% | -43% | -7% | -24%
N#Cc1ncc(Cl)c2ccccc12 | 1% | -3% | 4% | -2% | /
COc1cc(CC(=O)OCC(=O)NC2CC2)cc(OC)c1OC | -1% | -2% | 1% | 2% | -10%
O=C(CSc1ccc([N+](=O)[O-])cc1)Nc1cccc(S(=O)(=O)N2CCOCC2)c1 | / | / | -2% | / | /
Cc1nc(/C(N)=N/OC(=O)c2ccccc2Cl)c(C(F)(F)F)o1 | ? | ? | ? | 11µM* | /
COc1ccccc1Nc1ncc2c(n1)CCN(CC(C)C)C2 | / | / | / | 21µM* | /
Cc1cccc(/C(N)=N/OC(=O)Cc2ccccc2)c1 | 20% | 14% | ? | 15µM* | 11%
Cc1cc(NC(=O)CSc2nnc(C3CC3)n2N)no1 | 6% | 0% | -3% | 3% | -1%
O=C(COC(=O)c1ccccc1)NC1CCCC1 | -8%[1.84 µM] | -3% | 9% | 17µM* | /
COc1ccc2nc(SC)c(C#N)cc2c1 | 7% | 2% | 1% | 1% | -13%
COc1ccc2c(c1)CCc1c(C(=O)N(C)c3ccccc3)noc1-2 | ? | ? | ? | 13µM* | 5µM*
CC(C(=O)Nc1ccccc1C(F)(F)F)n1nnc2sc3c(c2c1=O)CCCC3 (centres undefined) | / | / | / | 2% | -2%
Cc1ccc2nc(-c3ccccc3)cc(C(=O)N3CCN(S(=O)(=O)c4c(C)noc4C)CC3)c2c1 | 6% | 5% | -7% | 5.4µM* | /
O=C(N/N=C/c1cccc(O)c1)c1cc(-c2ccccc2)nc2ccccc12 | 0% | 0% | -4% | 11µM* | /
CN(C)C(CNC(=O)c1cc(Br)ccc1Cl)c1ccco1 (centres undefined) | -6% | 7% | -1% | 0% | /
O=C(/C=C/c1ccccc1)NC(=S)NNC(=O)Cc1cccs1 | 17% | 7% | 1% | -3% | 13µM*
C=C(C)CSc1nnc2n(N)c(=O)c3ccccc3n12 | ? | 20% | ? | 17µM* | 18%
CN(C)S(=O)(=O)c1cccc(NC(=S)N/N=C/C2CC=CCC2)c1 (centres undefined) | -3% | -1% | 0% | ? | 6%
COc1ccc(/C=N/NC(=O)c2nc(-c3ccccc3)cc(-c3ccccc3)n2)cc1OC | -3% | 3% | -1% | 2.4µM* | -37%
CCCN1CCN(C(=O)C2CCN(S(=O)(=O)c3ccc4c(c3)oc(=O)n4C)CC2)CC1 | 1% | 0% | -3% | 1% | 3%
O=S1(=O)CCC(NC(=S)SCCOc2ccccc2)C1 (centres undefined) | -12% | -12% | -6% | ? | /
COC(=O)CC(NS(=O)(=O)c1cccs1)c1ccccc1Cl (centres undefined) | 8% | -3% | -2% | 16% | 19%
CSc1ccc(-c2cc(=O)c3ccccc3o2)cc1 | ? | 24% | 9.2µM* | 4.8µM* | 11µM*
Cc1cc(C)nc(NC2=NCC(=O)N2c2ccccc2)n1 | -7% | 2% | -1% | 6% | 12%
COc1cccc(C(=O)/C=C/Nc2cccc(O)c2)c1 | ? | ? | 2.3µM* | 0.21µM* | -6%
SMILES | Rab9 promoter act | NPC1 prom act | ELG1 genotoxic | FLuc modulator | SMN2 splice enh
COc1ccc(NC(=O)c2cccs2)cc1O | ? | ? | ? | 15µM* | ?
O=C(N/N=C\c1cc(Br)cs1)c1ccncc1 | 4% | -38% | -6% | ? | /
COc1ccc2c(Sc3ccc(Cl)cc3)c(C(=O)N3CCC(C)CC3)[nH]c2c1 | / | / | / | -3% | /
Clc1ccc(-c2csc(N3CCSCC3)n2)cc1 | 23% | 1% | ? | 12µM* | 14%
O=C(C[n+]1ccc(-c2cc(C(=O)Nc3cccc(C(F)(F)F)c3)c3ccccc3n2)cc1)c1cccc([N+](=O)[O-])c1 | 1% | -7% | 6% | -20% | -4%
CC(C)(SC(=S)N1CCCCCC1)C(=O)O | -11% | -2% | 1% | -4% | /
CCCC(=O)Nc1nnc(S(=O)(=O)N2CCCCCC2)s1 | -1% | -2% | -3% | 11µM*! | /
O=C(Oc1ccc(Cl)cc1)c1ccc(COC(=O)c2cnccn2)cc1 | -3% | -5% | 9% | 12µM* | 12%
